This is part of a sample that, as a whole, favours compounds with a hit. Of some 83,000 tested, about 20% had one in any assay.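 Single-concentration screen, 48 h exposure, 96-well plates. Endpoint: percent growth. Below 10 = active.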 A number with no mark means an inactive call. Calls of active or inactive are those of the source.
Tested on: OVCAR-4 ovarian
Assay: NCI-60 one-dose screen, 48 h (100 = growth as untreated, 0 = no growth, -100 = all killed)
Details: 10 µM

SMILES | growth
NC(=O)SCC(=O)Nc1ccc(S(N)(=O)=O)cc1 | 106%
CN(C)C(=S)N/N=C\C=N/NC(=S)N(C)C | -36.5% (active)
COC(=O)[C@@H]1[C@H](O)[C@H](C)[C@H](O)[C@@](C)(O)/C=C\C=C(C)C(=O)Nc2c(C)c(OC(C)=O)c3c(c2O)C(=O)C(C)=C2OCOC(=C23)C(C)=C[C@@](C)(O)[C@H](O)[C@@H](C)[C@H]1OC(C)=O | 117%
COc1cccc(C2C3=C(COC3=O)N(CCO)c3cc(OC)ccc32)c1 (configuration not stated) | 59.2%
CCc1ccc2c(c1)N(CCO)C1=C(C(=O)OC1)C2c1ccccc1 (configuration not stated) | 104%
CO/N=C(/C(=O)NC1C(=O)N2C(C(=O)O)=C(COC(N)=O)CSC12)c1ccco1 (configuration not stated) | 106%
COc1ccc(N2C(=O)C3c4[nH]c5ccc(OCc6ccccc6)cc5c4C4CCC(C(C)C)CC4C3C2=O)cc1 (configuration not stated) | 47.7%
CCN(CC)CCNC(=O)c1ccc(NC(C)=O)cc1 | 108%
CN(C)CCN1C(=O)c2cccc3cc(N)cc(c23)C1=O | -5.76% (active)
CN1CC[C@@H](c2c(O)cc(O)c3c(=O)cc(-c4ccccc4Cl)oc23)[C@@H](O)C1 | -26.7% (active)
O=C(/C=C/c1cc2ccccc2[nH]c1=O)c1ccc2c(c1)OCO2 | 88%
CCCC1(CC(=O)O)OCCc2c1[nH]c1ccccc21 (configuration not stated) | 74%
C=C(Cl)[C@@](Cl)(CBr)CC[C@@H](Br)C(C)(C)Cl | -37% (active)
CC[C@H](C)C(=O)O[C@H]1CCC=C2C=C[C@H](C)C(CCC3C[C@@H](O)CC(=O)O3)[C@H]21 (some centres not stated) | 98.7%
CC1CN(Cc2ccccc2)C(=O)NC1=O (configuration not stated) | 123%
Cc1cccc2c(NCCN(C)C)c3cccc(C(=O)NCCN(C)C)c3nc12 | -44% (active)
O=C(CCCCCCC(=O)Nc1cccnc1)NO | 16.1%
O=C1OCC2=C1C(c1cccc(Br)c1)c1cc3c(cc1N2CCO)CCC3 (configuration not stated) | 54.6%
O=C(CNC(=O)OCc1ccccc1)NCC(=O)Oc1ccc([N+](=O)[O-])cc1 | 99.2%
COc1cc(NC(=O)CSc2nc3ccccc3c(=O)n2CCc2ccccc2)cc(OC)c1OC | 53.8%
CCOCCOCCOCCOCCOCCOCCOCCOCCOCCO (tested in a mixture with another compound) | 21.3%
Nc1ncn(C2OC(CO)C(O)C2O)c(=O)n1 (configuration not stated) | -30.3% (active)
N#Cc1c(C#N)c(SSc2c(C#N)c(C#N)c(N)n2-c2ccccc2)n(-c2ccccc2)c1N | 76.8%
O=C1NC(=O)N(Cc2ccccc2)CC1Br (configuration not stated) | 77.7%
C=C(NC(=O)C(=C)NC(=O)c1csc(C2=NC3c4csc(n4)C4NC(=O)c5csc(n5)C(C(C)(O)C(C)O)NC(=O)C5CSC(=N5)/C(=C/C)NC(=O)C(C(C)O)NC(=O)c5csc(n5)C3(CC2)NC(=O)C(C)NC(=O)C(=C)NC(=O)C(=C)NC(=O)C(C(C)C)NC2C=Cc3c(C(C)O)cc(nc3C2O)C(=O)OC4C)n1)C(N)=O (configuration not stated) | 6.53% (active)
O=C1ON=[N+](c2ccc(Cc3ccc([N+]4=NOC(=O)C4CN4CCOCC4)cc3)cc2)C1CN1CCOCC1 (configuration not stated) | 53.9%
C/C(=N\Nc1nc2ccccc2s1)c1ccncn1 | -12.3% (active)

— PubChem BioAssay (NCI)
